Source: PubChem (National Center for Advancing Translational Sciences (NCATS))
Pf growth 96h = P. falciparum growth inhibition at 96 hour, primary screen for plastid delayed-death inhibitors | P. falciparum luciferase reporter growth, 96 h | Potency, µM (titrated, usually from 28.7 µM), without a hit: top-dose activity change, negative = inhibition, actives largely listed as inhibitors | hit rate 6.9% among 320,000; further: potency means the concentration at half of the fitted maximal effect; on the % scale 0 is the no-effect control and ±100 the full control effect
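96 h incubation, 37 C, 5% CO2, of luciferase-reporter P. falciparum-infected RBCs (2% hematocrit, 0.05% parasitemia final) with test compounds; endpoint luminescence.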
CHX counter = counter-screen for Shiga toxin inhibitors: cycloheximide protein synthesis inhibition. cell reporter, cycloheximide protein synthesis inhibition counterscreen. max response, %. hit rate 12% among 300,000; in the data active means max response mostly above about 13%, no sharp cut-off; inactive means mostly below about 14%; further: read at 38.3 µM for the half of the compounds with a filed dose; 0% is about no effect
Pf growth 48h = P. falciparum growth inhibition at 48 hours (one generation); P. falciparum luciferase growth in erythrocytes, 48 h; Potency, µM (highest dose often 28.7 µM), inactives show at the top dose activity change, negative = inhibition, actives largely listed as inhibitors; hit rate 5.9% among 310,000; further: potency means the concentration at half of the fitted maximal effect; on the % scale 0 is the no-effect control and ±100 the full control effect
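Luciferase-expressing P. falciparum in infected erythrocytes (2% hematocrit, 0.1% parasitemia final) in RPMI 1640/0.5% Albumax were exposed to compound for 48 hours at 37 C, 5% CO2; growth read as luminescence.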
Lassa entry inh = Lassa virus entry inhibition. Lassa virus pseudotype entry inhibition, cell reporter. AID 540256. hit rate 1.2% among 300,000. Potency, µM (titrated, usually from 37.9 µM), inactives show at the top dose activity change, negative = inhibition, most hits filed as inhibitors; calls by dose curve; tested in HEK293 cells; further: potency means the concentration at half of the fitted maximal effect; on the % scale 0 is the no-effect control and ±100 the full control effect; nearly all actives have a fitted effect of over 50% in size
Marburg entry inh = inhibitors of Marburg virus binding or cell entry; Marburg virus pseudotyped entry inhibition, cell reporter; Potency, µM (highest dose often 37.8 µM), inactives show top-dose activity change, negative = inhibition, actives largely listed as inhibitors; hit rate 1.8% among 300,000; AID 540276; calls by dose curve; tested in HEK293 cells; further: potency means the concentration at half of the fitted maximal effect; on the % scale 0 is the no-effect control and ±100 the full control effect
Shiga inhibitor = Shiga toxin inhibition | inhibition, % at 38.7 µM | Vero cells, Shiga toxin protein synthesis inhibition reporter | hit rate 9.2% among 290,000; in the data active means inhibition mostly above about 28%, no sharp cut-off; inactive means mostly below about 43%; further: 0% is about no effect
Active calls of the source: *; ? = inconclusive; . = not tested or not shown; [ ] = dose if it differs, or a comment. A selection: hits, their analogues and other compounds. The true share with any hit is near 19%. Unless noted, the call rests on the fitted dose curve; in most records, active means well fitted inhibition curve with a large enough effect; inconclusive means small, poorly fitted or top-dose-only effect, or another doubt; inactive means no such curve, though single readings can be large or run the other way.

SMILES	Pf growth 96h	CHX counter	Pf growth 48h	Lassa entry inh	Marburg entry inh	Shiga inhibitor
O=C(CC(=O)c1ccccc1)Nc1cccnc1Cl	-3.5%	44.0*	95.3%	1.1%	-0.4%	73.3*
CCn1c(SCC(=O)Nc2ccc(C)cc2)nc2sc3c(c2c1=O)CCN(C)C3	0.37µM*	1.4	3.7µM*	-17.6%[46.1 µM]	5.9%[46.1 µM]	-4.3
CC(=O)Nc1ccc(SCC(=O)Nc2oc(C)c3c(C)n[nH]c(=O)c23)cc1	9.4%	.	-6.9%	-15.2%	?	.
COc1cccc(NC(=O)c2ccccc2-c2ccccc2)c1	39.6%	-2.3	15.3%	-0.2%[46.1 µM]	12.3%[46.1 µM]	12.8
O=C1OCCC=C1C(O)CCc1ccccc1 (stereo unspecified)	.	.	.	.	22.0%[14.2 µM]	.
c1ccc(CSc2ccc(-c3cccnc3)nn2)nc1	28.0%	21.0*	37.2%	?	-1.2%	50.4*
O=C(/C=C/c1ccccc1Cl)NCc1ccco1	?	42.5*	?	?	16.5%	62.9*
CCOc1ccc(Nc2oc(-c3ccccc3Cl)nc2C#N)cc1	.	-1.9	10.1%	-20.8%	?	-6.8
O=C(Nc1ccc(F)cc1)c1cc(-c2ccncc2)nc2c(Cl)cccc12	22.3%	-1.2	2.08µM*	?	?	-5.0
O=C(O)CCC(=O)NNC(=O)c1cccc(Cl)c1	59.2%	8.9	34.3%	1.2%	-1.1%	-8.2
Cc1occc1C(=O)Nc1nnc(-c2cccs2)s1	62.5%	33.9*	66.2%	6.2%[46.1 µM]	?	106.5*
CN(C)CCn1c2ccccc2c2nc3ccc([N+](=O)[O-])cc3cc21	?	15.7*	1.85µM*	?	?	38.9*
CCOC(=O)CCSc1nc(N2CCOCC2)c2c(c1C#N)CC(C)(C)OC2	36.4%	1.0	4.65µM*	-2.2%	27.2%[46.1 µM]	10.1
COc1nc(NCCO)nc(Nc2ccccc2F)n1	?	33.8*	124.9%	2.8%	?	83.2*
CCCCc1c(O)nc(SCC(=O)N2CCCCC2)[nH]c1=O	37.2%	16.7*	21.9%	21.1%	9.4%	65.3
Nc1nc(Nc2cccc(F)c2)nc(N2CCOCC2)c1[N+](=O)[O-]	?	12.9	?	?	-3.1%[46.1 µM]	6.4
O=C(Nc1ccc2oc(-c3cccnc3)nc2c1)c1ccc2c(c1)OCCO2	?	25.7	8.28µM*	-13.9%[46.1 µM]	-30.6%[46.1 µM]	19.6
CCc1c(C#N)c(N)nc(SCC(=O)OCc2ccccc2)c1C#N	?	-7.0	9.28µM*	?	-2.6%	-49.5
CCOc1cc(C(=O)Nc2cccc(C(C)=O)c2)ccc1OCC(=O)N1CCCCC1	?	7.7	-14.6%	.	?	10.2
CC(C)=CCN1CCN(Cc2c[nH]c3ccccc23)CC1CCO (stereo unspecified)	2.94µM*	0.7	0.0%	12.1%	-1.4%	-7.2
CSc1c(CC(=O)Nc2ccc(F)cc2)n(Cc2ccccc2)c2ccccc12	13.1µM*	-4.8	7.38µM*	-21.4%	?	-7.4
Cc1ccccc1CSc1ccc(-c2cccs2)nn1	.	.	.	-1.2%[46.1 µM]	.	.
O=C(NCC1(N2CCOCC2)CCCCC1)c1cccc(S(=O)(=O)Nc2ccc(F)cc2)c1	?	.	10.4µM*	.	.	.
COc1ccc(CCC(=O)NNC(=O)Nc2cccc(Cl)c2)cc1	51.8%	8.9	11.6%	.	.	-3.6
Cc1n[nH]c2ccccc2c1=O	.	.	.	12.7%	12.7%	.
SMILES	Pf growth 96h	CHX counter	Pf growth 48h	Lassa entry inh	Marburg entry inh	Shiga inhibitor
Cc1ccc2[nH]cc(C(=O)CCl)c2c1	-23.8%	8.1	?	?	?	-3.6
CCCN(CC(=O)Nc1ccccc1C)C(=O)CCl	1.65µM*	34.6	?	?	?	21.6
COc1ccc(N2CCN(S(=O)(=O)CCNC(=O)CCCc3ccccc3)CC2)cc1	-13.2%	.	?	-3.1%	0.3%[46.1 µM]	.
CC(NC(=O)C1CCC(=O)N1Cc1ccc(F)cc1)c1ccc2c(c1)OCCO2 (stereo unspecified)	0.0%	-1.5	.	.	.	-1.0
CCCn1c(=O)c(C(=O)Nc2ccccc2)c(O)c2ccccc21	2.7%	-1.4	32.6%	9.1%	-1.3%	15.6
CN(C)c1oc(-c2cccs2)nc1C#N	126.7%	4.3	-5.2%	0.2%	-32.0%	1.0
CCc1ccc(OCC(=O)Nc2ccc(S(=O)(=O)N3CCCC3)cc2)c(Br)c1	.	9.6	13.1µM*	-17.8%	?	1.4
COc1cc(OC)c(NC(=O)Cn2cnc3sc(C)c(S(=O)(=O)N4CCN(C)CC4)c3c2=O)cc1Cl	.	.	.	?	-13.5%[46.1 µM]	.
O=C(NCc1ccccn1)c1ccc(Cl)c(S(=O)(=O)N2CCCCC2)c1	6.5%	-1.3	?	-17.1%	-9.6%[46.1 µM]	-25.6
CC(C)(C)Nc1nc(NCc2cccnc2)nc(N2CCOCC2)n1	?	-3.4	5.22µM*	1.5%	14.0%	-5.6
CCN=C1NN=C(c2c[nH]c3ccccc23)CS1	-89.3%	32.2*	266.5%	?	?	38.4*
CC(C)CCSc1nc(N2CCOCC2)c2c(c1C#N)CC(C)(C)OC2	3.4%	-8.0	9.28µM*	-1.3%	?	-20.9
Fc1ccc2[nH]c3c(NCc4ccccc4)ncnc3c2c1	3.7µM*	1.2	5.86µM*	-29.7%	?	-2.7
CCn1nc(NC(=O)C2CCCO2)c2cc3cc(C)ccc3nc21 (stereo unspecified)	9.1%	14.3	56.5%	-6.2%	4.2%	31.0
CC1CCc2nc(NC(=O)C3CCCO3)sc2C1 (stereo unspecified)	5.0%	23.8*	113.2%	?	?	55.4*
CCN1CCN(c2ccc(S(=O)(=O)N3CCCCC3)cc2NC(=O)/C=C/c2ccc([N+](=O)[O-])cc2)CC1	1.85µM*	.	2.08µM*	-15.3%	?	.
CCC(CC)C(=O)Nc1nc2c(s1)CC(C)CC2 (stereo unspecified)	.	.	.	13.4%[46.1 µM]	-24.0%[46.1 µM]	.
Cc1ccc(O)c(C(=O)c2cnn(C(=O)Cc3csc(C)n3)c2)c1	.	-0.8	.	3.3%	17.8%	84.4
O=S(=O)(NCc1ccc(Cl)cc1)c1ccc2[nH]c3c(c2c1)CCCC3	.	.	.	22.1%[46.1 µM]	.	.
CCOC(=O)/C=C/C(=O)OCC(=O)Nc1ccc(OC)c(Cl)c1	-0.3%	12.4*	9.0%	?	-9.6%	-1.6
COc1ccc(Cl)cc1C(=O)Nn1cnc2ccccc2c1=O	-17.5%	-1.8	42.5%	1.8%	-4.1%	-5.7
COc1ccc(-n2cc(C(=O)c3ccc4ccccc4c3O)cn2)cc1	?	18.0	0.0%	11.5%	-9.5%[46.1 µM]	3.9
CC(C)c1cccc(OCCN2CCCC2)c1	10.4µM*	5.4	-26.3%	-9.7%[46.1 µM]	0.4%[46.1 µM]	-4.0
N#Cc1ccccc1S(=O)(=O)N1CCC(C(=O)NCc2ccccc2CN2CCCC2)CC1	6.57µM*	.	?	.	.	.
COc1ccc(N(C(=O)COc2ccc(F)cc2)S(=O)(=O)c2ccc(C)cc2)cc1	?	-4.1	-0.2%	-9.9%	?	-9.0
O=C(CCCc1c[nH]c2ccccc12)N1CCCCCC1	5.86µM*	20.2*	2.5%	-6.5%	-5.8%	38.2
